Shown are actives, neighbours in structure and some others; about 2.8% of the full set was active somewhere.
POLK inh: qHTS for Inhibitors of Polymerase Kappa | DNA polymerase kappa (Homo sapiens), Q9UBT6 | Potency, µM (titrated, usually from 107 µM), without a hit: at the top dose activity, negative = inhibition, actives largely listed as inhibitors | purified Pol kappa, fluorescent DNA synthesis assay, 10 min | hit rate 0.53% among 400,000; further: potency means the concentration at half of the fitted maximal effect; on the % scale 0 is the no-effect control and ±100 the full control effect
Target sequence (Q9UBT6 whole entry, looked up): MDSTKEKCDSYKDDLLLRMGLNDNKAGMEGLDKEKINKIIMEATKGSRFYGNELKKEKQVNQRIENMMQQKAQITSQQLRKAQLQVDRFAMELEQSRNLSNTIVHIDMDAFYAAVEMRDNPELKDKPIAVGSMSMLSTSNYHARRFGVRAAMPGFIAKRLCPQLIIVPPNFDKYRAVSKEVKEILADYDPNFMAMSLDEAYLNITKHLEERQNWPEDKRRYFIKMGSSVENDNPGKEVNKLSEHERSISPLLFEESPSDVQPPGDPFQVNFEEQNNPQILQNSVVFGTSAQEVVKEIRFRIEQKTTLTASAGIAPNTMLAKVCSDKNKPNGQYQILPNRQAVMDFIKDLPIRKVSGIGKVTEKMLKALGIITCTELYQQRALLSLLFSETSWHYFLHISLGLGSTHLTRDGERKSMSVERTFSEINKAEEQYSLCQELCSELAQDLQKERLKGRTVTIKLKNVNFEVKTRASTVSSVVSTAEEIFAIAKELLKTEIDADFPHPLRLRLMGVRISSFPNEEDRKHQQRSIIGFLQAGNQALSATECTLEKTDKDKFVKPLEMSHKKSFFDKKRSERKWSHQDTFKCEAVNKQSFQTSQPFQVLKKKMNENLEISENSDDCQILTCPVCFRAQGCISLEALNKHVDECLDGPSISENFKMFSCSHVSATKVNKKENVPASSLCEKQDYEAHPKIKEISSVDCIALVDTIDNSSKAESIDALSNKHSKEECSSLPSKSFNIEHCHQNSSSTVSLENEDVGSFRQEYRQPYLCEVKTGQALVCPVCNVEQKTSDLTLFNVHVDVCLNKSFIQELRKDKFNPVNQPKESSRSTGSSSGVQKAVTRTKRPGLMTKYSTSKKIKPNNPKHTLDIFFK
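First, compounds were pin-transferred onto 10 nM Pol kappa. After 15 min at room temperature, substrate was added to 50 nM final. Fluorescence was then measured kinetically at 0 and 10 min.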
PI5P4Ka inh: qHTS for Inhibitors of phosphatidylinositol 5-phosphate 4-kinase (PI5P4K) | Phosphatidylinositol 5-phosphate 4-kinase type-2 alpha (Homo sapiens), P48426 | PI5P4Kalpha enzyme, ADP-Glo luminescence, 60 min; stronger effect = lower value | max response, % | hit rate 1.2% among 330,000 | AID 652105, 2013; active means max response of -50% or lower; inconclusive means between -30% and -50%; inactive means -30% or higher; further: value at the top dose of about 77 µM; on the % scale 0 is the no-effect control and ±100 the full control effect
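ADP-Glo luminescence end-point after a 60 min room-temperature kinase reaction. PI5P4Kalpha and substrate in HEPES pH 7.4 buffer with EGTA, 0.1% CHAPS and 5% DMSO; ATP at 5 microM final.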
POLI inh: qHTS for Inhibitors of Polymerase Iota; DNA polymerase iota (Homo sapiens), Q9UNA4; Pol iota fluorescent replication assay, 10 min; Potency, µM (highest dose often 115 µM), inactives show at the top dose activity, negative = inhibition, actives largely listed as inhibitors; hit rate 1% among 390,000; AID 588590, 2011; further: potency means the concentration at half of the fitted maximal effect
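Fluorescent replication assay read twice, at 0 min and 10 min after adding 50 nM (final) substrate. Enzyme (10 nM) and compounds were first incubated 15 min at room temperature; enzyme-free buffer wells were negative controls.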
Pol beta inh: qHTS Assay for Inhibitors of DNA Polymerase Beta; hit rate 1.3% among 340,000; Pol beta primer extension/strand displacement, fluorescence kinetic; AID 485314, 2010; Potency, µM (series often up to 114 µM), for inactives: at the top dose activity change, negative = inhibition, most hits filed as inhibitors; P06746; further: potency means the concentration at half of the fitted maximal effect; on the % scale 0 is the no-effect control and ±100 the full control effect
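Pol beta (10 nM) and compounds were preincubated 15 min at room temperature, then 50 nM substrate (final) started primer extension/strand displacement. Reads were taken at 0 and 10 min; concentration-response data were fitted to a four-parameter Hill equation.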
POLH inh: qHTS for Inhibitors of Polymerase Eta; DNA polymerase eta (Homo sapiens), Q9Y253; recombinant Pol eta, fluorescent DNA replication assay; Potency, µM (series often up to 114 µM), inactives show at the top dose activity change, negative = inhibition, usual class: inhibitors; hit rate 1.2% among 390,000; AID 588591, 2011; further: potency means the concentration at half of the fitted maximal effect; on the % scale 0 is the no-effect control and ±100 the full control effect
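Pol eta at 10 nM preincubated with compounds 15 min at room temperature; reaction started with fluorescent substrate (50 nM final) and read kinetically at 0 and 10 min.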
WRN inhibitor: qHTS for Inhibitors of WRN Helicase | Bifunctional 3'-5' exonuclease/ATP-dependent helicase WRN (Homo sapiens), Q14191 | WRN helicase unwinding, fluorescent forked duplex, kinetic | Potency, µM (highest dose often 114 µM), for inactives: at the highest dose activity change, negative = inhibition, actives largely listed as inhibitors | hit rate 0.46% among 360,000 | AID 651768, 2012; further: potency means the concentration at half of the fitted maximal effect; on the % scale 0 is the no-effect control and ±100 the full control effect; nearly all actives have a fitted effect of over 55% in size
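Screening of the MLSMR collection measured strand separation of a quenched forked DNA duplex (100 nM) by 20 nM WRN with 2 mM ATP, all final. Compounds were preincubated with enzyme 15 min at room temperature.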
Active calls of the source: *; u = inconclusive; x = no result shown; ! = not confirmed by another sample; [ ] = dose if it differs, or a comment. Unless noted, the call rests on the fitted dose curve; in most records, active means well fitted curve in the direction sought with a large enough effect; inconclusive means small, poorly fitted or top-dose-only effect, or another doubt; inactive means no such curve, though single readings can be large; an effect the other way counts as inactive or inconclusive.

SMILES	POLK inh	PI5P4Ka inh	POLI inh	Pol beta inh	POLH inh	WRN inhibitor
CC(C)Oc1ccc(CNC(=O)c2cccc(NC(=O)c3nsc4ccccc34)c2)cc1	-7%[60.1 µM]	x	10%	8%	-14%	x
CN1C(=O)/C(=C/c2coc3ccc(O)cc3c2=O)SC1=S	-7%	-1	-17%	-3%	6%	-6%
Cc1ccc(Nc2ncc(C(=O)N3CCN(c4ccc(F)cc4)CC3)c3ccccc23)cc1Cl	0%	x	-9%	20%	-11%	x
O=C1/C(=C/c2ccco2)SC(=S)N1CCC(=O)N1CCCCC1CCO (centres undefined)	11%	u	15%	u	22µM*	56µM*
CCOc1cc(N2CCOCC2)c(OCC)cc1NC(=O)c1cc(S(=O)(=O)N2CCOCC2)ccc1Cl	-4%	6	15%	x	-11%	-1%
COc1cccc(N2CCN(C(=O)c3c(C)oc4ncnc(N5CCCCC5)c34)CC2)c1	-6%	x	-19%	-23%	-11%	x
COc1cccc(/C=C2/C(=O)NN(c3ccccc3)C2=O)c1	-10%	-25	108%	6%	3%	-27%
Cc1ccc(S(=O)(=O)C(CNS(=O)(=O)c2cc(F)ccc2F)c2cccs2)cc1 (centres undefined)	-12%[60.1 µM]	x	-17%	-3%	-9%	x
O=C(Nc1ccccc1-c1ccccc1)C1CCC1	-2%	11	121%	7%	-14%	-2%[57.1 µM]
CCOC(=O)C1=C(CN2CCN(c3ccccc3F)CC2)NC(=O)NC1c1ccc(Cl)cc1 (centres undefined)	-7%	x	3%	6%	u	x
O=C(/C=C/c1ccco1)N1CCC(Cc2ccccc2)CC1	u	-57*	40µM*	u	u	u
O=c1c2c(-c3ccccc3)csc2ncn1/N=C/c1cccc([N+](=O)[O-])c1O	-19%	-103*	-25%	-21%	1%	-6%
CN(C)C(CN=C1NS(=O)(=O)c2ccccc21)c1ccco1 (centres undefined)	-31%	0	79µM*	u	-20%	-3%
O=S(=O)(c1ccc(Cl)cc1)c1nc(-c2ccco2)oc1SCc1ccc(F)cc1	-5%	x	-28%	8%	5%	x
CCOC(=O)c1cc2c(=O)n3ccccc3nc2n(Cc2ccco2)c1=NC(=O)c1cccc(Br)c1	2%[60.1 µM]	x	40µM*	22µM*	1%	x
CCc1nc2ccc(C(=O)NCc3cc(OC)ccc3OC)cc2nc1CC	1%[60.1 µM]	x	31%	0%	-20%	x
Cc1ccc(S(=O)(=O)N(C)CC(=O)Nc2nc3ccccc3s2)cc1	-25%	-2	6%	-17%	0%	-10%
O=S1(=O)CC(O)C(O)CS1 (centres undefined)	x	-69*	x	x	x	-5%
COc1ccc(CNC(=O)c2cc(=O)[nH]c3ccc(S(=O)(=O)N4CCCC4)cc23)c(OC)c1	-1%[60.1 µM]	x	8%	-14%	-19%	x
O=C(Nc1nnc(C2CC2)s1)C1Cc2ccccc2CN1C(=O)c1ccco1 (centres undefined)	-46%	u	28µM*	7.9µM*	u	-5%
CC(C)(C)CC(C)(C)N=C1Nc2cc(Cl)c(Cl)cc2N[C@]12C[C@H]1CCCC(=O)N3CC[C@@H](C2)[C@@H]13	-17%	x	u	x	x	x
Cc1cccc(NC(=O)COc2ccccc2C(=O)Nc2ccccc2)c1	6%	x	-11%	x	x	x
COC1=C(Nc2ccccc2)C(=O)c2ccccc2C1=O	-10%	0	18µM*	u	-23%	-4%
CC1(C)CC(=O)C=C(Nc2ccc(O)c(C(=O)O)c2)C1	u	-94*	u	-12%	12%	-7%
Cc1nc2c(C(=O)N3CCN(c4ccccn4)CC3)cnn2c(C)c1Cc1cccc(Cl)c1	-8%	x	89µM*	3%	-18%	0%
SMILES	POLK inh	PI5P4Ka inh	POLI inh	Pol beta inh	POLH inh	WRN inhibitor
COc1cc(OC)c(NC(=O)CC(C)S(=O)(=O)c2ccc3c(c2)NC(=O)CO3)cc1Cl (centres undefined)	-14%	x	-3%	33%	-10%	x
N[C@@H](Cc1cc(I)c(Oc2ccc(O)c(I)c2)c(I)c1)C(=O)O	u	-82*!	50µM*!	20µM*!	32µM*!	u
Cc1cccc2nc(CSCc3ccco3)cn12	-28%	-11	u	40µM*	20µM*	-21%[57.1 µM]
O=C(CSc1ccc2c(c1)OCCO2)NCc1ccco1	u	-10	u	40µM*	u	-14%
CC(C)(C)C(=O)CSc1n[nH]c(-c2ccccc2)n1	-10%	x	-16%	x	x	x
O=C(N/N=C/c1ccc(F)cc1)c1ccccc1	0%	10	32%	24%	-5%	-11%
Cc1ccc2[nH]c(=O)c(CN(CCCO)Cc3nnnn3Cc3ccco3)cc2c1	u	x	79µM*	x	x	x
CC1=C(C(=O)O)N2C(=O)C(NC(=O)C(N)c3ccc(O)cc3)C2SC1 (centres undefined)	1%[60.1 µM]	x	x	x	x	x
Cc1ccc(C(=O)O)cc1NC(=S)NC(=O)c1ccc(-c2ccc(Cl)cc2)o1	-12%	2	-9%	23%	50µM*	-8%[11.6 µM]
C=CCN1c2ccccc2[C@]23C[C@@H](C(=O)OC)N(C(=O)c4cccs4)C2=NC(C(=O)OC)=C(C(=O)OC)[C@H]13	-14%	-52*	u	-21%	-8%	3%
CCC(CO)NC(=O)C(=O)Nc1c2c(nn1-c1ccc(F)cc1)CSC2 (centres undefined)	-10%[60.1 µM]	x	89µM*	24%	-8%	x
Clc1ccccc1-c1nc(NCc2cccs2)c2ccccc2n1	32µM*	x	x	x	x	x
CCOC(=O)CSc1nc2cc(OC)ccc2cc1C#N	u	x	-15%	0%	-14%	5%
CCCCCCCCSc1nnc2[nH]c(=O)cc(N)n12	3%	-50*	6%	-25%	-17%	u
CCOC(=O)c1cnc(-n2nc(C)cc2C)[nH]c1=O	10%	1	u	-3%	9%	11%
CC(C)(C)c1nc2ccccc2c2nnc(SCC(=O)Nc3nccs3)n12	-5%	x	22%	14%	-2%	-4%
Cc1ccc(C2C3=C(CC(C)(C)CC3=O)Nc3onc(C)c32)cc1 (centres undefined)	-14%	4	6%	-8%	-5%	-9%
O=C(CSc1nnc(SCc2ccccc2)s1)N/N=C/C=C/c1ccccc1[N+](=O)[O-]	0%	0	-2%	-1%	-5%	-6%
CCN(CC)C(=O)CC(c1ccc(OC)cc1)c1c(OC)cc(OC)c2c(-c3ccccc3)cc(=O)oc12 (centres undefined)	79µM*	x	u	x	x	x
Cc1nc2c(sc3nc4c(cc32)COC(C)(C)C4)c(=O)n1CC(=O)NCc1ccco1	-28%	x	u	u	u	-10%
COC1=CC(=NCl)C=CC1=NCl	x	-62*	x	x	x	u
